Our source for the inhibition values is PubChem BioAssay AID2315 (National Center for Advancing Translational Sciences (NCATS), 2010).

Among all 290,000 compounds or so, about 27,000 (9.3%) were called active. Many of the other results were omitted from the sample, so actives are more common in it than they were. Values without a mark were called inactive. Rule as the data show it: active = inhibition mostly above about 28% (no sharp cut-off); inactive = mostly below about 43%.

The inhibition is the change of the read-out against control, counted positive when it falls.

The nature of the assay: A qHTS for Small Molecule Inhibitors of Shiga Toxin. Also: 0% is about no effect. Conditions: Vero cells, Shiga toxin protein synthesis inhibition reporter; at 38.7 µM, active compounds read high. In general terms: Quantitative high-throughput screening tests each substance at several concentrations.
As for `Cn1c(CNC(=O)c2ccco2)nnc1SCC(=O)N1CCN(c2ccccc2)CC1`, the inhibition was 4.34%. As for `O=C(Nc1ccccc1)c1ccc2c(c1)OCCCO2`, the inhibition is 58.6% (active). Turning to `S=C(NNC(=S)NC1CC2CCC1C2)NC1CC2C=CC1C2` (stereo not drawn), the inhibition is 38%. Consider `CN(Cc1ccccc1)C(=O)c1cccc(C(=O)N(C)Cc2ccccc2)c1`, for which the inhibition is -2.11%. As to `CCN(CC)CCCNC(=S)N(CCO)Cc1cc2cc3c(cc2[nH]c1=O)OCO3`, the inhibition was -4.73%.

As for `CC(c1ccco1)N(C(=O)Nc1ccccc1)C1CCCCC1` (stereo not drawn), the inhibition was 71.5%. Regarding `O=C(O)c1[nH]c2ccccc2c1C(c1cccc(O)c1)c1c(C(=O)O)[nH]c2ccccc12`, the inhibition was -5.15%. For `COc1ccc(C(O)(C2CCCCC2)C(CN2CCCC2)c2ccccc2)cc1` (stereo not drawn), the inhibition was 0.707%. Take `COc1cc(-c2cc(C(=O)OCC(=O)Nc3ccc4c(c3)OCO4)c3ccccc3n2)cc(OC)c1OC`: the inhibition is 3.34%. For `CCOCCOC(=O)C(C)Oc1ccc(Oc2ncc(C(F)(F)F)cc2Cl)cc1` (stereo not drawn), the inhibition is -6.29%. Take `COc1ccc(OC)c(C(=O)NC(CC(N)=O)c2ccc(N3CCC(N4CCCCC4)CC3)c([N+](=O)[O-])c2)c1` (stereo not drawn): the inhibition is -6.13%.

Regarding `O=C(Cc1nn[nH]n1)NCCC1=CCCCC1`, the inhibition is -11.6%.

In the case of `Cc1c(/C=N\NC(=O)c2cc3ccccc3o2)c2ccccc2n1C`, the inhibition was 33.2%.

In the case of `CCn1cc(/C=C(\NC(=O)c2ccc(C)cc2)C(=O)NCCN2CCOCC2)c2ccccc21`, the inhibition was 1.24%. As to `Cc1cc(Nc2ccccc2)n(C(=O)c2ccc(N)cc2)n1`, the inhibition was 47.2% (active).

As for `CCN1CCN(c2ccc(S(=O)(=O)N3CCCCC3)cc2NC(=O)Cc2c(Cl)cccc2Cl)CC1`, the inhibition was 42.5% (active). Turning to `CN(Cc1ccccc1)c1nc2c(c(=O)[nH]c(=O)n2C)n1CCSc1nc2ccccc2[nH]1`, the inhibition is -8.47%. In the case of `O=S(=O)(Oc1ccccc1C(=S)N1CCOCC1)c1ccc(Cl)cc1`, the inhibition was -36.2%. With `CN1C(=O)/C(=C/C=C2\SCCN2C)OC1=S`, the inhibition is 70.4% (active).

Regarding `CSc1ncccc1C(=O)OCc1ccc(Br)cc1`, the inhibition was 42% (active).

For the compound `Cc1nc(SCC(=O)NC2CCCC2)[nH]c(=O)c1C`, the inhibition was -3%.

Turning to `Cc1ccc(C(CNC(=O)Nc2ccccc2)N2CCN(C)CC2)cc1` (stereo not drawn), the inhibition is -3.91%. Turning to `O=C(N[C@@H](Cc1ccccc1)C(=O)OCc1ccccc1)c1nc[nH]c1C(=O)N[C@@H](Cc1ccccc1)C(=O)OCc1ccccc1`, the inhibition was -7.22%. Regarding `COc1ccc(NCCc2ccccn2)cc1`, the inhibition was 85% (active). With `COc1cc(C(=O)OCC(=O)NC(C)CCc2ccccc2)cc(OC)c1OC` (stereo not drawn) the figure was -9.96%; with `CC(C)(C)OC(=O)NCCCCCC(=O)N/N=C/c1coc2ccccc2c1=O`, 69.6% (active); with `CCCS(=O)(=O)N1CCN=C1SCc1cccc(F)c1`, -4.79%. For the compound `Cc1nn(C)cc1S(=O)(=O)N1CCN(c2ccc(F)cc2)CC1`, the inhibition was -28%.

As for `CCC(=O)Nc1ccc(S(=O)(=O)Nc2c(NC)c3ccccc3oc2=O)cc1`, the inhibition was 8.69%. As to `Nc1nonc1-n1nnc(C(=O)N/N=C/C2CCCCC2)c1-c1ccccc1`, the inhibition was -3.16%. On to `CN(C(=O)c1ccccc1)c1nccnc1C#N`, for which the inhibition was -2.8%.

On to `COc1ccccc1OCCOc1ccc(/C=N/n2cnnc2)cc1`, for which the inhibition is -21.9%. On to `CCc1cc(C(N)=O)c(NC(=O)c2ccc(OC)cc2)s1`, for which the inhibition was 33.1% (active).

Regarding `COc1ccc(OC)c(/C(C)=N\NC(=O)c2cc3cc(Cl)ccc3n2C)c1`, the inhibition was -10.1%.

Consider `COc1ccc(S(=O)(=O)N2CCCC(C(=O)Nc3ccc(NC(=O)c4ccccn4)cc3)C2)cc1` (stereo not drawn), for which the inhibition is 63.5% (active). As to `O=C(CC1N=C2c3ccccc3N=C(SCc3ccccc3Cl)N2C1=O)NCc1ccco1` (stereo not drawn), the inhibition was 38.1% (active). On to `O=C(CN1CCN(S(=O)(=O)c2ccc(Cl)s2)CC1)NCc1ccc(Cl)cc1`, for which the inhibition was 34.8% (active).

With `O=C(CCc1nnc(Cc2ccc3c(c2)OCO3)o1)NCCc1ccccc1Cl`, the inhibition was -5.99%. Consider `N#Cc1nc(Cc2cccc3ccccc23)oc1NCc1ccc2c(c1)OCO2`, for which the inhibition is 12.3%. Turning to `Cc1cccc(NC(=O)c2sc(-c3ccccc3)nc2-c2ccc([N+](=O)[O-])cc2)c1`, the inhibition is -1.42%.

As for `CCc1ccc(NC(=O)NC(C)c2ccc3c(c2)OCO3)cc1` (stereo not drawn), the inhibition was -6.59%. On to `COc1ccc(C(=O)/C=C/Nc2ccccn2)cc1`, for which the inhibition was -2.27%.

With `Cc1ccc(F)c(NC(=O)CCOc2ccccc2C)c1`, the inhibition was 2.89%. With `OC(CNCCc1ccc(Cl)cc1Cl)COc1ccccc1` (stereo not drawn), the inhibition was 2.65%. For the compound `COc1ccc(-c2nnc3n2CCCCC3)cc1`, the inhibition is 5.25%.

With `Cc1ccc2nc(NC(=O)C3CCN(S(=O)(=O)c4ccc5c(c4)oc(=O)n5C)CC3)sc2c1`, the inhibition was -20.5%. With `O=C1CCN(C(=S)NCCc2ccccc2)CC1` the figure was 35.2%; with `CN(C)N1C(N)=C(C#N)C(c2ccc(Br)cc2)C2=C1CCCC2=O` (stereo not drawn), -14.3%. As to `O=C(COc1ccc(Cl)cc1)NCCS(=O)(=O)N1CCN(c2ccc(F)cc2)CC1`, the inhibition is 29%. Consider `O=C(Nc1cccnc1)c1cc2cc(Br)ccc2oc1=O`, for which the inhibition is 28.7%. Regarding `CCc1ccc(Nc2ncc3c(n2)CC(c2ccco2)CC3=O)cc1` (stereo not drawn), the inhibition was 72.5% (active). As to `O=C(CSc1nccc(=O)[nH]1)Nc1ccc(N2CCOCC2)c(Cl)c1`, the inhibition is -5.56%.

In the case of `O=C(Nc1ccccc1Cl)c1ccc2nsnc2c1`, the inhibition is 102% (active). As for `CC(=O)Nc1ccc(S(=O)(=O)N2N=NC3C2C2CC4C3(CN(C(=O)OC(C)(C)C)S4(=O)=O)O2)cc1` (stereo not drawn), the inhibition was 19.4%. Take `COc1ccccc1-c1sc2ccccc2c1-c1ccc(C(C)=O)cc1`: the inhibition was 24.8% (active).

Regarding `COc1ccc(S(=O)(=O)Nc2c(C)n(C)n(-c3ccccc3)c2=O)cc1`, the inhibition was 1.34%. With `Cc1ccccc1NC(=O)N1CCCC1C(=O)NCc1ccccc1` (stereo not drawn), the inhibition was -8.06%. With `Cc1ccc2nc3c(cc(C(=O)NCCc4ccccc4)c(=N)n3CC3CCCO3)c(=O)n2c1` (stereo not drawn) the figure was -3.67%; with `CCc1ccc(-c2cc3c(=O)n(CC(=O)NCCCN4CCN(Cc5ccccc5)CC4)nc(C)n3n2)cc1`, -5.95%. For the compound `Cc1ccc(S(=O)(=O)NCCC(=O)Nc2cccc(S(N)(=O)=O)c2)cc1C`, the inhibition was 3.14%. With `Cc1ccc(NS(=O)(=O)c2cc3c(cc2C)NC(=O)CO3)cc1` the figure was -3.52%. Regarding `Cc1ccc2[nH]c(=O)c(CC(=O)O)c(-c3ccccc3)c2c1`, the inhibition was 1.65%. Regarding `Cc1ccc(C)c(NC(=S)NNC(=O)c2csc(C)c2)c1`, the inhibition was 22.3% (active).

Turning to `CCn1ccnc1CN(C)C(=O)c1ccc2nc(Cc3ccc(OC)cc3)oc2c1`, the inhibition was -2.76%. With `COc1ccc(-c2cc(=O)oc3cc(OC(C)C(=O)Nc4ccc(CN5CCOCC5)cc4)ccc23)cc1` (stereo not drawn), the inhibition is -3.54%. As for `CCN(CC)S(=O)(=O)c1ccc(N2CC(C(=O)NCc3cccnc3)CC2=O)cc1` (stereo not drawn), the inhibition is -5.91%. On to `CC1=Nn2c(nnc2-c2ccccc2)SC1`, for which the inhibition was -3.08%. With `COc1cc(NC(=O)c2ccccc2)c(OC)cc1NC(=O)Cc1ccccc1`, the inhibition is -6.61%. As for `COc1ccc(C2NC(=O)C(=O)/C2=C(\O)c2ccc(Cl)cc2)cc1OC` (stereo not drawn), the figure is -18%.

In the case of `CC(C)(C)N(Cc1ccccc1)C(=O)c1ccncc1`, the inhibition was -5.35%. Turning to `O=C(NCc1cccnc1)c1ccccc1NC(=O)c1c(F)cccc1F`, the inhibition was -17.6%. In the case of `O=C(c1ccc(F)cc1)n1cc(C(=S)N2CCOCC2)c2ccccc21`, the inhibition is -2.34%. Regarding `Cc1cccc(Nc2nc(-c3ccccc3)cs2)n1`, the inhibition was 150% (active).

As for `CN(C(=O)CCn1c(=S)oc2ccccc21)C1CCCCC1`, the inhibition was -6.3%. On to `CCCc1nc(-c2cc3cc(C)ccc3[nH]c2=O)no1`, for which the inhibition is -2.41%.

For `COc1ccc(S(=O)(=O)N(C)CC(=O)Nc2ccc3c(c2)OCCO3)cc1OC`, the inhibition was 24.6%. With `COc1ccc(-n2ncc3c2CC(C)(C)CC3NC(=O)CCc2c(C)nn(C)c2C)cc1` (stereo not drawn), the inhibition is -7.46%. As for `O=C(Nc1ccc(Cl)cn1)Nc1cccs1`, the figure is 65.7% (active); as for `CCOC(=O)c1c(NC(=S)NC(=O)/C=C/c2cccs2)sc(C)c1C`, -10.9%. As for `COc1ccc(CCNc2nc(-c3cccc(NC(C)=O)c3)cs2)cc1OC`, the inhibition is 0.41%. Turning to `O=[N+]([O-])c1ccccc1NCc1ccccc1Cl`, the inhibition was 8.89%. With `CC(C)N(C(=O)Cn1cc(S(=O)(=O)CC(=O)N2CCOCC2)c2ccccc21)C(C)C`, the inhibition is -3.05%. As for `C=CCN1C(=NC(=O)COc2ccccc2)SC2CS(=O)(=O)CC21` (stereo not drawn), the figure is -9.63%; as for `O=C(Nn1cnnc1)c1cc(Cl)ccc1Cl`, 7.38%.

Take `Cc1ccc(CCNC(=O)c2ccc3nc4ccccc4c(=O)n3c2)cc1`: the inhibition was 5.74%. As for `COc1ccc(N(CC(=O)NCc2ccc(F)cc2)C(=O)CCC(=O)Nc2nccs2)cc1`, the inhibition is -15.4%. For `Cc1cc(C(=O)OCC(=O)Nc2nnc(C(C)C)s2)c2ccccc2n1`, the inhibition was -2.62%. As for `Cc1cc(NC(=O)c2cc(-c3cccs3)on2)nn1Cc1ccc(Cl)cc1`, the inhibition was 9.37%. As for `COc1cc(CNCc2ccc(OC)c3ccccc23)cc(OC)c1OC`, the figure is -2.52%; as for `CCOC(=O)C1CCN(S(=O)(=O)c2ccc3c(c2)N(C(C)=O)CCO3)CC1`, 15.1%. For `Cc1c(CC(=O)NCCCCCC(=O)O)c(=O)oc2cc3occ(-c4ccccc4)c3cc12`, the inhibition is -4.34%.

As for `Cc1ccc(-c2csc(N3CCN(c4cc5c(cc4Cl)nc(-c4ccncc4)n5CCOCCO)CC3)n2)cc1`, the inhibition is -3.86%. For the compound `CCN1C(=O)c2cccc3c(S(=O)(=O)Nc4ccccc4O)ccc1c23`, the inhibition is 34.3%.
